These results are taken from ChEMBL document CHEMBL3433997, “St. Jude Leishmania screening dataset” (2016).

Common to all, as to type: functional
Experiment [1] concerns the target Solute carrier family 2, facilitated glucose transporter member 1 (Homo sapiens) (UniProt P11166). In words: ST_JUDE_LEISH: Cytotoxicity at 2uM final concentration against transgenic Leishmania Mexicana promastigotes LmGLUT1 that are glucose transport deficient and complemented with the human glucose transporter GLUT1. Activity is measured by DNA content using SYBR green in vitro.

The target in experiment [2] is Hexose transporter 1 (Plasmodium falciparum) (UniProt O97467). In words: ST_JUDE_LEISH: Cytotoxicity at 2uM final concentration against transgenic Leishmania Mexicana promastigotes LmPfHT that are glucose transport deficient and complemented with the Plasmodium falciparum hexose transporter. Activity is measured by DNA content using SYBR green in vitro.
The target of experiment [3] is Glucose transporter (Leishmania mexicana) (UniProt O61059). In words: ST_JUDE_LEISH: Cytotoxicity at 2uM final concentration against transgenic Leishmania Mexicana promastigotes LmGT2 that are glucose transport deficient and complemented with the L. Mexicana glucose transporter 2. Activity is measured by DNA content using SYBR green in vitro.

A word on the inhibition: it is the change of the read-out against control, counted positive when it falls.

Sequence of Solute carrier family 2, facilitated glucose transporter member 1 (Homo sapiens) (P11166 whole entry): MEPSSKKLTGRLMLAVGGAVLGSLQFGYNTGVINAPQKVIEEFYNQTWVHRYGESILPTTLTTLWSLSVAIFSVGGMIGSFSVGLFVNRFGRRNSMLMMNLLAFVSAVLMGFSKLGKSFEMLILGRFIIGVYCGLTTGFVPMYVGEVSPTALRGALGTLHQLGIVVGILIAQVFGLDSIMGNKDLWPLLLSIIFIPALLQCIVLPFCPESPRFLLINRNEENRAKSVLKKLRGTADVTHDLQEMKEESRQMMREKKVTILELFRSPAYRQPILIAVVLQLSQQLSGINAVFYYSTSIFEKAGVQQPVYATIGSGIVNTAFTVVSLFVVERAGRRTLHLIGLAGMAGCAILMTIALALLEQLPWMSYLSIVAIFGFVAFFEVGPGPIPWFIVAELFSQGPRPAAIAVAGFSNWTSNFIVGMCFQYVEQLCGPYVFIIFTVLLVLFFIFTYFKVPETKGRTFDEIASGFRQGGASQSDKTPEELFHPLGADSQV

For the compound `CCOC(=O)N1CCN(CCCCCNc2cc(C)nc(NC(=N)Nc3ccc(Cl)cc3)n2)CC1`, the inhibition is 6.99% in experiment [1], 8.05% in experiment [2] and 6.08% in experiment [3].

Turning to `Cn1cnc2c(Nc3ccncc3)nc(-c3ccc4c(c3)OCO4)nc21`, the inhibition in experiment [1] is 8.06%; in experiment [2], 6.78%; in experiment [3] it was 3.95%.

Turning to `CCOC(=O)c1ccc(-n2c(C)cc(C=C3SC(=Nc4ccccc4)N(C4CCCC4)C3=O)c2C)cc1`, the inhibition worked out at 3.76% in experiment [1], 3.52% in experiment [2] and 4.67% in experiment [3].

Regarding `CCCc1ccc(-c2csc(NC(=O)c3ccc([N+](=O)[O-])o3)n2)cc1`, the inhibition in experiment [1] came to 78.4%; in experiment [2], 77.8%; in experiment [3] it was 37.8%.

As to `Cc1cc(N2CCOCC2)nc(Nc2ccc(NC(=O)c3cccc4ccccc34)cc2)n1`, the values for the inhibition in experiment [1], in experiment [2] and in experiment [3] were 7.25%, 8.47% and 5.87%, respectively.

In the case of `CCOc1ccc2nc(NC(=O)c3csnn3)sc2c1`, the inhibition is 4.69% in experiment [1], 3.55% in experiment [2] and -1.06% in experiment [3].

Turning to `CC(C)(C)c1cc(Cn2ccnc2)cc(C(C)(C)C)c1O`, the inhibition in experiment [1] was found to be 6.9%; in experiment [2], 9.32%; in experiment [3], 4.9%.

For `Cc1cc(N/N=C/c2ccccc2[N+](=O)[O-])c2cc(C(F)(F)F)ccc2n1`, the figures for the inhibition in experiment [1], in experiment [2] and in experiment [3] were -3.14%, 0.97% and 1.45%, respectively.

Take `CCNC(=O)N[C@@H]1CN[C@@H](C#Cc2cc3c(Nc4ccc(OCc5cccc(F)c5)c(Cl)c4)ncnc3s2)C1`: the inhibition is -0.84% in experiment [1], -1.15% in experiment [2] and -0.46% in experiment [3].

Take `CN(Cc1cnc2nc(N)nc(N)c2n1)c1ccc(C(=O)N[C@H](CCC(=O)OC(C)(C)C)C(=O)N[C@@H](CCC(=O)OC(C)(C)C)C(=O)OC(C)(C)C)cc1`: the inhibition in experiment [1] was 2.25%; in experiment [2], 1.59%; in experiment [3], 3.05%.

In the case of `COc1ccc2nccc([C@@H](O)CN3CCC(NC(=O)c4ccc(Cl)c(OC)c4)CC3)c2c1`, the inhibition in experiment [1] amounted to 4.62%; in experiment [2], 7.71%; in experiment [3], 0.22%.

As for `CCCCNc1c(CC)c(C)c(C#N)c2nc3ccccc3n12`, the inhibition in experiment [1] turned out to be 29.1%; in experiment [2], 51.4%; in experiment [3] it was 21.8%.

For `N=C(N)NN=Cc1c2ccccc2c(Cl)c2c(Cl)cccc12`, the inhibition in experiment [1] worked out at 24.6%; in experiment [2], 26.2%; in experiment [3] it was 10.2%.

With `CCOc1cc(Cc2cnc(N)nc2N)cc(Br)c1OC`, the inhibition turned out to be 0.49% in experiment [1], 2.73% in experiment [2] and 2.29% in experiment [3].

Consider `COc1ccc(-c2c(-c3ccc(OCc4ccccc4)cc3O)n[nH]c2C(F)(F)F)cc1`, for which the inhibition in experiment [1] amounted to 3.36%; in experiment [2] it was 1.26%; in experiment [3], 1.92%.

On to `O=C(NCCc1ccc(Cl)c(Cl)c1)[C@@H]1CCCN1C(=O)c1ccc(O)c(-c2ccc(Cl)c(Cl)c2)c1`, for which the inhibition in experiment [1] was -1.56%; in experiment [2], -0.69%; in experiment [3], -1.51%.

Take `CC(=O)OC[C@H]1O[C@@H](C#Cc2ccccc2)[C@H](OC(C)=O)[C@@H](OC(C)=O)[C@@H]1OC(C)=O`: the inhibition in experiment [1] turned out to be 1.22%; in experiment [2], 2.07%; in experiment [3], 0.66%.

On to `CCCC[C@@H](C(=O)NCc1ccccc1C(F)(F)F)N1C(=O)CCC1C(=O)Nc1ccc([N+](=O)[O-])cc1` (stereo partly drawn), for which the inhibition turned out to be 1.1% in experiment [1], 2.37% in experiment [2] and 2.75% in experiment [3].

Take `COC(=O)c1cccc(CNCc2cccc(-c3ccc(-c4nc5ccccc5[nH]4)cc3)c2)c1`: the inhibition is 5.57% in experiment [1], 5.76% in experiment [2] and 2.19% in experiment [3].

Take `CC(C)CCN1CCC(Oc2ccc(NC(=O)c3cccs3)cc2Cl)C1` (stereo not drawn): the inhibition in experiment [1] came out at 10.2%; in experiment [2], 11.8%; in experiment [3], 9.02%.

With `CC(C)c1cn2c3c(cc(C(=O)N[C@@H](Cc4ccccc4)[C@H](O)CNC4CCOCC4)cc13)N(C)S(=O)(=O)CC2`, the inhibition in experiment [1] was 3.12%; in experiment [2], 2.83%; in experiment [3], 3.22%.

`Cc1ccccc1C1CCN(c2ccc(C(=O)Nc3ccc(F)cc3)cn2)CC1`: the inhibition was 4.93% in experiment [1], -0.36% in experiment [2] and 5.56% in experiment [3].

On to `CC1CC(C)CN(S(=O)(=O)c2cc(C(=O)Nc3cccc([N+](=O)[O-])c3)ccc2Br)C1` (stereo not drawn), for which the inhibition amounted to 7.03% in experiment [1], 7.57% in experiment [2] and 5.14% in experiment [3].

Consider `Cc1cc(F)ccc1Nc1nc(N(C)c2ccccc2)c2cccc(OCCO)c2n1`, for which the figures for the inhibition in experiment [1], in experiment [2] and in experiment [3] were 13.7%, 11.2% and 4.48%, respectively.

As for `CC(=O)Nc1ccc(S(=O)(=O)Nc2ccc(Nc3nc(C)cc(N4CCCCC4)n3)cc2)cc1`, the inhibition amounted to 5.51% in experiment [1], 5.79% in experiment [2] and 5.54% in experiment [3].

Consider `CC1(C)N=C(N)N=C(N)N1c1cc(Cl)c(Cl)c(Cl)c1`, for which the inhibition was 1.4% in experiment [1], 0.23% in experiment [2] and 2.36% in experiment [3].

With `O=C(NC1CCCC1)c1cc2c(=O)n3ccccc3nc2[nH]/c1=N/CCc1ccccc1`, the inhibition amounted to 11.5% in experiment [1], 8.49% in experiment [2] and 5.94% in experiment [3].

For the compound `CCCCCCCN1CCC(CC(=O)Nc2ccnc3ccc(OC)cc23)CC1`, the inhibition in experiment [1] is 11.3%; in experiment [2] it was 9.11%; in experiment [3], 6.34%.

On to `COc1c(CNCCCCCCNCc2c(OC)c(OC)c3ccccc3c2OC)c(OC)c2ccccc2c1OC`, for which the inhibition was found to be 67.6% in experiment [1], 11.8% in experiment [2] and 56.7% in experiment [3].

Take `Cc1c(Cn2ncc(N3CC(C)NC(C)C3)c(Cl)c2=O)cccc1NC(=O)Nc1ccc(-c2ccccc2)cc1` (stereo not drawn): the inhibition worked out at 4.08% in experiment [1], 3.21% in experiment [2] and 5.17% in experiment [3].

In the case of `c1ccc2cc3c(Nc4ccc(N5CCCCC5)cc4)ccnc3cc2c1`, the inhibition in experiment [1] turned out to be 2.76%; in experiment [2] it was 4.37%; in experiment [3], 2.3%.

Take `CCN1CCC(N(Cc2ccc(-c3ccc(C(F)(F)F)cc3)cc2)C(=O)CCCCn2c(CCc3cccc(F)c3F)nc(=O)c3ccccc32)CC1`: the figures for the inhibition in experiment [1], in experiment [2] and in experiment [3] were 1.08%, -1.15% and -0.6%, respectively.

Regarding `C=CCc1cc(Cc2cnc(N)nc2N)c2ccc(C)nc2c1O`, the inhibition in experiment [1] amounted to 2.17%; in experiment [2] it was 1.88%; in experiment [3], 0.24%.

On to `Cc1ccc(OCCCCON2C(=N)N=C(N)NC2(C)C)cc1C`, for which the figures for the inhibition in experiment [1], in experiment [2] and in experiment [3] were 1.02%, 1% and 0.54%, respectively.

Regarding `NC1CCN(Cc2ccc(-c3ccc(-c4nc5ccccc5[nH]4)cc3)cc2)C1` (stereo not drawn), the inhibition in experiment [1] is 12.9%; in experiment [2], 10.4%; in experiment [3], 5.07%.

For `CN(C)Cc1ccc(-c2ccc3ccnc(N)c3c2)cc1`, the figures for the inhibition in experiment [1], in experiment [2] and in experiment [3] were 3.2%, 4.43% and 1.95%, respectively.
